# Compound activity: PubChem, Corson Lab, School of Medicine, Indiana University
# Shown is part of a subset that was picked to be rich in hits.
# FECH block = inhibitors of human ferrochelatase, primary screen, biochemical, purified FECH, Ni-mesoporphyrin absorbance; Ni-mesoporphyrin absorbance 550 nm; calls only at 10 µM (by protocol); 20,000 compounds, 3.3% hits; AID 1671448, 2021; Ferrochelatase, mitochondrial (Homo sapiens), P22830;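 active means enzyme reaction rate more than 3 SD below the solvent-only control wells on the same plate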;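 further: lower slope than DMSO wells means FECH inhibition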
# Target sequence (P22830 whole entry, looked up): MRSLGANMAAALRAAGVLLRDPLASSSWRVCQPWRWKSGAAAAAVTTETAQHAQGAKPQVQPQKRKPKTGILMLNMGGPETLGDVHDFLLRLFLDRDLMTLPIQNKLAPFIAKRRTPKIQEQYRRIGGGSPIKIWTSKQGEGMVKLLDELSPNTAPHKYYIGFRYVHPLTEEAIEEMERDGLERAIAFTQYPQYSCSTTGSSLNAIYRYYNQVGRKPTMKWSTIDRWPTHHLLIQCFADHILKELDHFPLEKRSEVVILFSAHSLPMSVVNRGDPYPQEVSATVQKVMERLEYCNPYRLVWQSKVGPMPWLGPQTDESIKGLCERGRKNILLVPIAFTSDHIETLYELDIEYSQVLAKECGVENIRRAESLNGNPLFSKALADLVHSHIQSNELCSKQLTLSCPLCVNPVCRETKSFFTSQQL
# Calls only; 0 = inactive; + = active, no number.
SMILES,FECH block
c1ccc(-n2cccn2)c(CNc2ncnc3c2CCNC3)c1,0
CCCNC(=O)c1[nH]cnc1C(=O)NC(c1ccccc1)c1ccccc1,0
CCN(Cc1noc(C2CC2)n1)C(=O)c1onc2ccccc12,0
CCC(C)(C)NC(=O)C1CCN(c2ccc(-c3cccs3)nn2)CC1,0
CCc1cccc(N2C(=O)N(CC(=O)NC3CCCCC3)c3ccccc3S2(=O)=O)c1,0
Cc1c(CN2Cc3ncccc3C2=O)oc2ccccc12,0
CCCN1CC(NC(=O)CN2CCC(C)=N2)CC1=O (stereo unspecified),0
O=C1CC(COCc2ccccc2)c2c(n[nH]c2-c2cccs2)N1 (stereo unspecified),0
CC(=O)c1ccc(NC(=O)c2nc3ccccc3n(C)c2=O)cc1,0
O=C(CCC(=O)N1CCc2cc(S(=O)(=O)Nc3ccc(F)cc3)ccc21)N1CCOCC1,0
O=C(NCc1ccccc1)c1ccc(CN2C(=O)CCn3nc(-c4ccccc4)cc32)cc1,0
CCc1ccc(Cn2c(CNS(=O)(=O)c3ccc(C)cc3)nc3cccnc32)cc1,0
Cc1cc(C)c(S(=O)(=O)NCc2nc3cccnc3n2Cc2ccc(F)cc2)cc1C,0
Cc1ccc(NCc2nc3nc(C(C)C)cc(=O)n3[nH]2)cc1Cl,+
Cc1cccc(Cn2c(CNS(=O)(=O)c3ccc(F)cc3)nc3cccnc32)c1,0
Cc1ccc(Cn2c(CNC(=O)c3cccnc3)nc3cccnc32)cc1,+
COC(=O)c1ccc(NC(=O)c2nc3ccccc3n(C)c2=O)cc1,0
CCCc1cnc(C)nc1-c1cccc(NC(C)=O)c1,+
CCc1c(C)nc2ncnn2c1Sc1ccc(NC(=O)c2ccc(OC)c(OC)c2)cc1,+
COC(=O)c1cc2n(n1)CCN(C(=O)c1ccc(C3CCCO3)s1)C2 (stereo unspecified),0
Cc1ccc(N2C(=O)N(Cc3cc(=O)n4ccccc4n3)c3ccccc3S2(=O)=O)cc1,0
CCCNC(=O)Cn1c(=O)n(Cc2ccc(C(=O)NCCC)cc2)c(=O)c2cc(OC)c(OC)cc21,0
Cc1ccc(NC(=O)N2CCC(n3cc(C(C)(C)C)nn3)CC2)cc1,0
CC(C)c1cc(-c2nc(C3(c4ccc(F)cc4)CCOC3)no2)nc(N)n1 (stereo unspecified),0
NS(=O)(=O)c1ccc(NC(=O)c2noc3c2CCCC3)cc1,0
SMILES,FECH block
Cc1ccccc1OCC(=O)Nc1ccc(C)c(OCc2cc(=O)n3cccc(C)c3n2)c1,+
CC(C)NC(=O)CN1c2ccc(Br)cc2-c2ccccc2S1(=O)=O,+
CC(C)CNC(=O)NCCn1c(-c2ccccc2)nc2cccnc21,0
O=c1cc(CN2CCOCC2)nc2nc(NCc3ccc(Cl)cc3)[nH]n12,0
NS(=O)(=O)c1ccc(CN2Cc3ncccc3C2=O)cc1,0
COc1ccc(CCNc2ncnc3oc4c(c23)CCCC4)c(OC)c1,0
O=C1c2cccnc2CN1Cc1cc(-c2ccccc2)n[nH]1,0
COc1cccc(NC(=O)c2nc3ccccc3n(C)c2=O)c1,0
CCc1cccc(NC(=O)C2CCN(c3ccc(-c4cccs4)nn3)CC2)c1,0
CCc1c(C)nc2ncnn2c1Sc1ccccc1NC(=O)Cc1ccc(OC)cc1,+
CC(C)N1CCCn2nc(C(=O)N(C)Cc3nnc(-c4ccccc4)o3)cc2C1,0
CNC(=O)c1ccc(Cn2c(=O)c3cc(OC)c(OC)cc3n(CC(N)=O)c2=O)cc1,0
Cc1ccc(-c2nc(C)cc(OCC(=O)Nc3ccc(C)c(F)c3)n2)cc1,+
CCN1CCN(C(=O)c2ccc3oc(=O)n(Cc4ccc(C)cc4)c3c2)CC1,0
Cn1c(=O)c(C(=O)Nc2ccccc2Br)nc2ccccc21,0
Cc1ccc(-n2c(CN3CCN(S(=O)(=O)c4ccc(F)cc4)CC3)nc3cccnc32)cc1,0
O=C(NCCc1c[nH]c2ccccc12)c1nc[nH]c1C(=O)NCc1ccccc1,+
Cc1cccc(S(=O)(=O)NCc2nc3cccnc3n2Cc2ccccc2)c1,0
Cc1ccccc1-c1nc2nc(CNc3cccc(C)c3C)cc(=O)n2[nH]1,0
NS(=O)(=O)c1ccc(NS(=O)(=O)c2ccc3c(c2)NC(=O)CC(=O)N3)cc1,0
Cc1nn(-c2cc(N3CCCC3)ncn2)c(C)c1CCC(=O)NCc1cccc(Cl)c1,0
COc1ccccc1NCc1nc2nc3c(c(=O)n2[nH]1)CCC3,0
O=C(CN1c2ccc(Br)cc2-c2ccccc2S1(=O)=O)N1CCc2ccccc2C1,0
Cc1cccc2oc(CNC(=O)C(c3cccc(F)c3)N(C)C)nc12 (stereo unspecified),0
Cc1ccc(N2C(=O)N(Cc3cc(F)cc(F)c3)c3ccccc3S2(=O)=O)cc1,+
SMILES,FECH block
C=CCN(C(=O)c1cnc(C(C)C)nc1C)C(C)C,0
COCc1nc2cccnc2n1C1CCN(S(=O)(=O)c2ccc(F)cc2)CC1,0
COc1ccccc1CNC(=O)c1[nH]cnc1C(=O)NC1CCCc2ccccc21 (stereo unspecified),+
COc1ncccc1-c1ccc(S(N)(=O)=O)s1,0
COC(=O)C1(C(=O)N(C)Cc2ccccc2C(F)(F)F)CC1,0
CCC(=O)Nc1nc2n(n1)C(c1ccccc1)C=C(c1ccc(Cl)cc1)N2 (stereo unspecified),0
Cc1onc(C(=O)NCc2cccnc2Oc2ccccc2F)c1CO,0
COc1cccc(CN2CCN(c3nc4ccccc4n3CCO)CC2)c1F,0
CCCn1cnc2nc(CSc3ccccc3NC(=O)c3ccc(F)cc3)cc(=O)n21,+
CCc1noc(CN(CC)C(=O)c2ccccc2N2CCCC2)n1,0
Cc1nc(SCC(=O)N2CCC(C(O)CCc3ccccc3)CC2)n[nH]1 (stereo unspecified),0
CCOc1ccc(NC(=O)CN2CCCN(Cc3ccc(C)cc3)S2(=O)=O)cc1,+
CCCCOc1ccc(C(=O)Nc2cc(C)nn2-c2ncnc3c2cnn3-c2ccc(F)cc2)cc1,0
Cc1ccc(S(=O)(=O)Nc2nc3n(n2)C(c2c(F)cccc2Cl)C=C(c2ccccc2)N3)cc1 (stereo unspecified),+
Cc1nc2nc[nH]n2c(=O)c1NC(=O)Nc1ccc2c(c1)OCO2,0
CCCc1ccc(S(=O)(=O)NCCn2c(-c3ccccc3)nc3cccnc32)cc1,0
Cc1ccc2cc(-c3noc(CCC(=O)N4CCCC(C)C4)n3)c(=O)[nH]c2c1 (stereo unspecified),0
CCc1ccc(Cn2c(CNS(=O)(=O)c3ccc(CC)cc3)nc3cccnc32)cc1,0
Cc1ccc2[nH]c(C(=O)N3CCn4cccc4C3c3cccnc3)c(C)c2c1 (stereo unspecified),0
CN(Cc1ccco1)S(=O)(=O)c1sc2c(c1C(=O)O)CCNC2,0
Cc1cc(C)cc(NS(=O)(=O)c2cc(-c3ccc(=O)[nH]n3)ccc2Cl)c1,0
O=c1c2c(nc3nc(CNc4ccc(F)cc4)[nH]n13)CCC2,+
